KB-3-1 tox = kills parental KB-3-1 adenocarcinoma cells; AID 1347075; KB-3-1 viability, CellTiter-Glo ATP luminescence, 72 h; Potency, µM (titrated, usually from 46.1 µM), usual class: cytotoxic; 400,000 tested, 1.4% active; note: % is set by controls: 0 for no effect and ±100 for the full control effect; nearly all actives have a fitted effect of over 60% in size
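Cytotoxicity in the drug-sensitive parental line KB-3-1 was scored as loss of CellTiter-Glo luminescence following 72 h incubation with compound. Values come from curve fitting of normalized concentration-response data.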
SW480 rereplic = DNA re-replication induction in SW480 cells. SW480 DNA re-replication, Hoechst DNA content imaging, 48 h. Potency, µM (doses to about 46.1 µM), inactives show top-dose re-replication activation, hits mostly activators. 340,000 tested, 1.8% active. AID 624297; note: % of control where 0% means no effect; nearly all actives have a fitted effect of over 55% in size
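Treated cells incubate 48 hr (37 C, 5% CO2), are stained 40 min with Hoechst, and nuclear fluorescence is enumerated; a rise in nuclei with high DNA signal marks re-replication.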
KB-V1 MDR tox = kills drug-selected multidrug resistant KB-V1 cells. KB-V1 MDR cells viability, CellTiter-Glo, 72 h. Potency, µM (highest dose often 46.1 µM), hits mostly cytotoxic. 400,000 tested, 3.4% active. AID 1347076; note: % is set by controls: 0 for no effect and ±100 for the full control effect; nearly all actives have a fitted effect of over 60% in size
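qHTS viability screen in drug-selected KB-V1 MDR cells: 72 h compound treatment at 37 degrees C, ATP luminescence end point.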
MCF10A rereplic = DNA re-replication induction in MCF 10a cells; 350,000 tested, 2.9% active; MCF 10A DNA re-replication, Hoechst nuclear intensity, 48 h; Potency, µM (top dose mostly 46.1 µM), inactives show at the highest dose activity, positive = re-replication, hits mostly activators; AID 624296; note: % of control where 0% means no effect; nearly all actives have a fitted effect of over 50% in size
ELG1 repair inh = inhibitors of ELG1-dependent DNA repair in HEK293T cells. HEK293T ELG1-luciferase reporter, luminescence, 16 h; DNA damage induced by 5-fluorouridine. Potency, µM (titrated, usually from 46.1 µM), inactives show at the top dose activity change, negative = inhibition, most hits filed as inhibitors. 330,000 tested, 2.3% active; note: % is set by controls: 0 for no effect and ±100 for the full control effect; nearly all actives have a fitted effect of over 55% in size
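Step one: seed 2,000 cells per well. Step two: pin-transfer compound or DMSO alongside 5-fluorouridine. Step three: incubate 16 hr, 37 °C, 5% CO2. Step four: add ONE-Glo, wait 30 min, read luminescence.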
The depositor's hits bear a star; i = inactive; ? = inconclusive; / = not tested or not shown; ! = not confirmed by another sample; [ ] = dose if it differs, or a comment. A selection: hits, their analogues and other compounds. The true share with any hit is near 8.1%. Calls come from the whole dose curve; as a rule, active = well fitted curve in the direction sought with a large enough effect; inconclusive = small, poorly fitted or top-dose-only effect, or another doubt; inactive = no such curve, though single readings can be large; an effect the other way counts as inactive or inconclusive. Potency is the fitted concentration of half-maximal effect.

SMILES	KB-3-1 tox	SW480 rereplic	KB-V1 MDR tox	MCF10A rereplic	ELG1 repair inh
CCOC(=O)c1sc2nc(C(C)C)c3c(c2c1N)CC(C)(C)OC3	i	?	i	?	13%
CC(C)n1[nH]c2ccccc2c1=O	?	/	i	/	/
COCOc1ccc(/C=C2/Oc3cc(OCOC)cc(OCOC)c3C2=O)c(OCOC)c1	i	?	i	6.5µM*	/
O=C(CN(C(=O)c1ccc(Cl)cc1)C1CCCCC1)Nc1ccc(Cl)c([N+](=O)[O-])c1	i	?	15µM*	7%	?
CCOC(=O)N1CCN(C(=O)CCCn2c(=S)[nH]c3ccc(Br)cc3c2=O)CC1	i	1%	12µM*	14%	23µM*
COc1ccc2sc(-c3ccc(S(C)(=O)=O)cc3)c(C(=O)NCCc3c[nH]c4ccccc34)c2c1	i	15%	i	?	18µM*
O=C(CN1C(=O)COc2ccc(S(=O)(=O)NC3CCCC3)cc21)Nc1ccc(Cl)cc1	i	/	?	/	/
CN(Cc1cnn(-c2ccccc2)c1)C(=O)c1cccc(S(=O)(=O)Nc2ccccc2F)c1	i	/	i	/	/
COCCCNC(=O)C(C#N)c1nc2ccccc2nc1N1CCCC1 (stereo unspecified)	i	-1%[9.22 µM]	i	4%	21µM*
N#Cc1c2ccc(O)cc2n2ccccc12	i	?	i	?	4.1µM*
COc1ccc(COc2cc(-c3cccc(OC)c3)nc3ccc(NC(C)=O)cc23)cc1	i	?	i	0%	?
O=C(Nc1cccc([N+](=O)[O-])c1)c1ccc([N+](=O)[O-])o1	i	/	?	/	/
COc1ccc(S(=O)(=O)NC(C)C(=O)Nc2ccc3c(c2)OCCO3)cc1OC (stereo unspecified)	i	-36%	i	?	9%
CC(=O)c1sc(N/N=C\c2ccc(N(C)C)cc2)nc1C	i	?	i	16µM*	?
Cc1ccc(S(=O)(=O)N/N=C\c2cc3c(cc2Br)OCO3)cc1	i	?	i	4.6µM*	-9%
COc1ccc2nc(NC(=O)CSc3nnc4n3C(C)(C)Cc3ccccc3-4)sc2c1	i	0%	i	6%	7%
Cn1c(=O)[nH]c(=O)c2c1nc(CN1CCN(c3cccc(Cl)c3)CC1)n2CCCc1ccccc1	i	-2%	i	-3%	9.2µM*
CCOC(=O)[C@]12CCCC=C1N(Cc1ccccc1)C(=O)[C@H](CC(=O)NCC1CCCCC1)C2	i	/	?	/	/
O=C(NN=C(c1ccccc1)c1ccccn1)c1ccccc1	?	10µM*	?	?	?
O=C(CCc1nc2ccccc2c(=O)[nH]1)Nc1ccc(F)cc1	i	-6%	i	15%	?
Cc1cc(F)ccc1NC(=O)CCS(=O)(=O)c1cc2c(cc1C)NC(=O)CO2	i	/	i	/	/
CCCN1CCCc2cc(CN(CCCN3CCOCC3)C(=O)Nc3ccc(Cl)c(Cl)c3)ccc21	i	/	?	/	/
O=C(Cn1cnc2c(nnn2Cc2ccc(F)cc2)c1=O)Nc1cccc(F)c1	i	-3%	i	-11%	?
CCCn1nc(NC(=O)c2ccco2)c2cc3cc(C)ccc3nc21	i	18µM*	i	0%	?
CCOc1ccccc1N1CC(C(=O)N(CC)CC(=O)Nc2ccc3c(c2)OCCO3)CC1=O (stereo unspecified)	i	2.3µM*	i	2%	7%
SMILES	KB-3-1 tox	SW480 rereplic	KB-V1 MDR tox	MCF10A rereplic	ELG1 repair inh
CCOC(=O)c1ccc(NC(=S)Nc2ccc(C)cc2)cc1	i	5%	i	-2%	?
CNC(=O)C1CCC(Cn2c(=O)c3sccc3n(CC(=O)NCc3ccc(C)cc3)c2=O)CC1 (stereo unspecified)	i	/	?	/	/
CCSC1=C(C#N)C(c2cccs2)C(C(=O)OC)=C(C)N1 (stereo unspecified)	i	11%	21µM*	12%	-16%
CCc1nnc(NC(=O)c2ccc(S(=O)(=O)N(C)Cc3ccccc3)cc2)o1	?	2.6µM*	3.7µM*	-1%	-4%
CCOC(=O)CNC(c1ccccc1)c1cc(Br)ccc1NC(=O)CCN1CCOCC1 (stereo unspecified)	i	107%	?	10µM*	5%
CCOC(=O)C1(CCc2ccccc2)CCN(C(=O)C2CCCO2)CC1 (stereo unspecified)	i	1%	i	2%	?
Cc1cccc(C(=O)CC(=O)c2cc(Cl)ccc2O)c1	?	17%	9.2µM*	?	5%
CCn1c(SCc2nc(CC(=O)Nc3ccccc3OC)no2)nnc1-c1cccs1	i	-5%	5.8µM*	0%	9%
Cc1cccc2c1-c1sc(C(=O)Nc3ccccc3N3CCN(C)CC3)cc1CO2	i	?	?	4.1µM*	21µM*
O=C1CCCC2=C1C1(CCCC1)N=C(Nc1nc3ccccc3s1)N2	i	-3%	i	?	?
O=C(NC(=S)N1CCN(C/C=C/c2ccccc2)CC1)c1ccc(Cl)nc1	i	3%	i	5%	18µM*
COc1ccc(N(CC(=O)NC2CCCCC2)S(=O)(=O)c2cccs2)cc1	i	-27%	i	12%	?
CSCC[C@H](NC(=O)OC(C)(C)C)c1nnc(SCc2cccc(F)c2)o1	i	-1%	i	-5%	?
NC(=S)NNc1c(F)c(F)c(F)c(F)c1F	?	14%	i	15µM*	-6%
COc1cc(OC)c2cc(C(=O)N/N=C/c3cccc(OC)c3O)[nH]c2c1	?	3.3µM*	?	18%	?
CN(C)CCCN1c2ccccc2Sc2ccc3ccccc3c21	?	?	18µM*	?	/
CC(/C=N/n1c(-c2ccc(Cl)cc2)n[nH]c1=S)=C\c1ccco1	?	4%	?	19%	0%
Cc1ccc(S(=O)(=O)N2CCCC(c3nc4c(nnn4Cc4ccc(OC(F)(F)F)cc4)c(=O)[nH]3)C2)cc1 (stereo unspecified)	i	/	i	/	/
CN1Cc2c(N3CCOCC3)nc3sc(C(=O)c4ccccc4)c(N)c3c2CC1(C)C	i	?	i	21µM*	?
O=c1[nH][nH]c2cc(=O)n(-c3cccc(C(F)(F)F)c3)nc12	i	8%	?	-2%	5%
CC(C)C(=O)Nc1cccc(C(=O)OCC(=O)c2ccc(Cl)cc2Cl)c1	i	3%	15µM*	10%	0%
Cc1c(C(=O)NCCS(=O)(=O)N2CCN(c3ccccc3F)CC2)cccc1[N+](=O)[O-]	23µM*	?	?	?	15µM*
O=C(c1ccc(Cl)c(Cl)c1)N1CCC(=O)N(C(COCc2cccc(C(F)(F)F)c2)Cc2ccccc2)CC1 (stereo unspecified)	?	18µM*	?	?	?
COc1ccc(OC)c(/C=N/NC(=O)c2cc3c(OC)cc(OC)cc3[nH]2)c1	i	5%	i	?	21µM*

High-throughput results from PubChem BioAssay.
